Source: PubChem BioAssay

Experiment: TRAIL sensitizers in caspase-8 expressing neuroblastoma cells, dose response, NB7 cells plus caspase-8, luminescence, panel (AID 652002)
Conditions: NB7 neuroblastoma +caspase-8, no TRAIL, compound-alone cytotoxicity counter-screen, luminescence viability, NB7+Caspase-8, run 1; at 12.5 µM (top of the series) unless noted

| SMILES | activity, % sensitization |
| --- | --- |
| C/C(=N\NC(=O)c1csc(C)c1C)c1ccco1 | 22.5% |
| CCCCc1nc(NCCN)c(C#N)c2c1CSC(C)(C)C2 | 3.06% |
| CC(C)C[C@H](NC(=O)c1nc[nH]c1C(=O)N[C@@H](CCCCNC(=O)OC(C)(C)C)C(=O)OC(C)(C)C)C(=O)OCc1ccccc1 | -4.5% |
| Cc1cc(NC(=O)C2CCCC2)nc2c1c(=O)oc1ccccc12 | 0.143% |
| CC(C)(C)OC(=O)NCc1ccc(NC(=O)c2nc[nH]c2C(=O)N[C@@H](Cc2ccccc2)C(=O)OCc2ccccc2)cc1 | -8.6% |
| c1ccc(Nc2nnc(-c3cccnc3)s2)cc1 | -5.23% |
| COc1cccc(NC(=O)Nc2nccc(C)n2)c1 | 25.8% |
| O=C(c1cnc(Cl)c(Cl)c1)N1CCN(S(=O)(=O)c2ccc3ccccc3c2)CC1 | 3.76% |
| COc1cc(SC#N)ccc1N=Cc1c(C)[nH]n(-c2ccc(Cl)cc2)c1=O | -15.4% |
| COc1ccccc1/C=C/C=N/n1c(-c2cc(-c3ccccc3)n[nH]2)n[nH]c1=S | 10.6% |
| Cc1cc2nc3ccc(N(C)C)cc3nc2cc1N | 24.2% |
| O=C(Nc1ccc2[nH]ccc2c1)c1cccs1 | 46.5% |

Experiment: as above
Conditions: NB7 neuroblastoma +caspase-8, no TRAIL, compound-alone cytotoxicity counter-screen, luminescence viability, NB7+Caspase-8, run 2; at 12.5 µM (top of the series) unless noted

| SMILES | activity, % sensitization |
| --- | --- |
| C/C(=N\NC(=O)c1csc(C)c1C)c1ccco1 | -4.13% |
| CCCCc1nc(NCCN)c(C#N)c2c1CSC(C)(C)C2 | -6.28% |
| CC(C)C[C@H](NC(=O)c1nc[nH]c1C(=O)N[C@@H](CCCCNC(=O)OC(C)(C)C)C(=O)OC(C)(C)C)C(=O)OCc1ccccc1 | -28.8% |
| Cc1cc(NC(=O)C2CCCC2)nc2c1c(=O)oc1ccccc12 | 17.1% |
| CC(C)(C)OC(=O)NCc1ccc(NC(=O)c2nc[nH]c2C(=O)N[C@@H](Cc2ccccc2)C(=O)OCc2ccccc2)cc1 | -21.5% |
| c1ccc(Nc2nnc(-c3cccnc3)s2)cc1 | -13.3% |
| COc1cccc(NC(=O)Nc2nccc(C)n2)c1 | 11.9% |
| O=C(c1cnc(Cl)c(Cl)c1)N1CCN(S(=O)(=O)c2ccc3ccccc3c2)CC1 | -5.02% |
| COc1cc(SC#N)ccc1N=Cc1c(C)[nH]n(-c2ccc(Cl)cc2)c1=O | -20.1% |
| COc1ccccc1/C=C/C=N/n1c(-c2cc(-c3ccccc3)n[nH]2)n[nH]c1=S | -34.4% |
| Cc1cc2nc3ccc(N(C)C)cc3nc2cc1N | 12.1% |
| O=C(Nc1ccc2[nH]ccc2c1)c1cccs1 | 43.5% |
